High-throughput results deposited in PubChem BioAssay by Broad Institute.
C diff HTS: inhibitors of Clostridium difficile growth | hit rate 0.25% among 86,000 | growth activity, negative = inhibition, % at 16 µg/mL (by protocol) | Clostridium difficile clinical isolate growth, OD600, 24 h; active compounds read low;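 active = mean growth activity at or below -80% and every replicate also at or below -80%; inconclusive = mean at or below -80% but some replicate above -80%; inactive = mean growth activity above -80%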;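 note: 0% = DMSO wells and -100% = levofloxacin 16 µg/mL wells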
T cruzi growth-1: T. cruzi proliferation inhibition. T. cruzi beta-gal in NIH3T3, GalScreen luminescence, 90 h. inhibition, % at 8.34 µM. hit rate 5.9% among 77,000;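 active = mean inhibition above about 93%, with at least 55% of replicates each passing it, limit read from the data, passing the limit was not always enough; inconclusive = only one of those two conditions holds; inactive = neither condition holds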
Pf Dd2 growth: P. falciparum Dd2 growth inhibition; SYBR Green, 72 h; active compounds read low; activity change, % at 10 µM; hit rate 2.3% among 94,000; AID 1159554; in the data active = activity change below about -80%; inconclusive = no clear call, values can overlap the other calls
T cruzi growth-2: blocks T. cruzi growth in NIH3T3 host cells. AID 651739. shares compounds with T cruzi growth-1. hit rate 72% among 5,600. inhibition, % at 8.35 µM. T. cruzi beta-gal in NIH3T3, GalScreen luminescence, 90 h;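 active = mean replicate inhibition above about 95% and at least 55% of replicates individually reaching it, limit read from the data; inconclusive = only one of the two criteria is met; inactive = neither criterion is met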
T cruzi growth-3: inhibitors of T. cruzi proliferation. hit rate 21% among 5,600. inhibition, % at 2.09 µM. T. cruzi beta-gal in NIH3T3, GalScreen luminescence, 90 h. shares compounds with T cruzi growth-1;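 active = mean inhibition above about 95%, with at least 55% of replicates also reaching it, limit read from the data; inconclusive = meets just one of the two conditions; inactive = meets neither condition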;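 note: plate controls were neutral control median for no effect and positive control median for full effect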
3T3 cytotox: cytotoxicity in mouse NIH/3T3 fibroblasts. shares compounds with T cruzi growth-1. NIH/3T3 viability, CellTiter-Glo ATP luminescence, 90 h. cytotoxicity (signal decrease), % at 8.35 µM. hit rate 14% among 5,600. AID 651742;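 active = mean signal decrease across replicates above about 35% based on untreated-well scatter, with enough replicates individually passing, limit read from the data; inconclusive = no rule stated though some were filed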;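 note: 0% = median of neutral control wells and 100% = median of positive control wells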
NIH3T3 tox 2: cytotoxicity in mouse NIH/3T3 fibroblasts; shares compounds with T cruzi growth-1; NIH/3T3 viability, CellTiter-Glo ATP luminescence, 90 h; inhibition, % at 24.9 µM; hit rate 56% among 5,600;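 active = mean loss of cell viability signal at or above a set limit, and enough replicates individually reaching it; inconclusive = meets only the mean limit or only the replicate share; inactive = meets neither condition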;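 note: 0% = median of neutral control wells and 100% = median of positive control wells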
* marks the source's active call; other numbers are inactive results; ? = inconclusive; . = not tested or not shown; ! = repeats disagree. In the library only some 6.8% were active in any assay of this set; here they are far more common.

SMILES	C diff HTS	T cruzi growth-1	Pf Dd2 growth	T cruzi growth-2	T cruzi growth-3	3T3 cytotox	NIH3T3 tox 2
COc1ccc(S(=O)(=O)N2C[C@@H](O)COC[C@@H]3O[C@@H](CC(=O)NCc4ccc(Cl)c(Cl)c4)CC[C@H]32)cc1	22	168*	-4	89	24	25	42*
COc1ccc2c3c(n(C)c2c1)[C@H](CO)N(CC1CC1)CC31CCN(C(=O)c2cccnc2)CC1	4	.	1	.	.	.	.
C[C@@H]1CN([C@@H](C)CO)C(=O)Cc2cc(NC(=O)CCCCCC(=O)Nc3ccccc3N)ccc2O[C@@H]1CN(C)S(=O)(=O)c1ccc(Cl)cc1	.	57	-63	.	.	.	.
Cc1ccc(S(=O)(=O)N(C)C[C@H]2Oc3c(NC(=O)c4nc5ccccc5s4)cccc3C(=O)N([C@@H](C)CO)C[C@@H]2C)cc1	-2	115*	-66	?	93	10	44*
CCC(=O)N(C)C[C@H]1Oc2cc(-c3cccc(F)c3)ccc2S(=O)(=O)N([C@H](C)CO)C[C@@H]1C	-5	87	2	.	.	.	.
O=C(C1CC1)N1CC[C@@H]2[C@@H](CO)Nc3ccc(-c4ccc(F)cc4)cc3[C@@H]21	-11	84	2	.	.	.	.
CN(C)C(=O)c1cccc(-c2ccc([C@@H]3[C@@H](CO)N4CCCCN(C(=O)C5CCCC5)C[C@H]34)cc2)c1	-13	42	26	.	.	.	.
CC(C)NC(=O)N(C)C[C@H]1Oc2ccc(NC(=O)C3CCCCC3)cc2CC(=O)N([C@H](C)CO)C[C@H]1C	6	1	4	.	.	.	.
CO[C@H](CN(C)C(=O)Nc1ccc(Cl)cc1)[C@H](C)CN(Cc1ccccc1Cl)[C@@H](C)CO	.	114*	-51	103*	99*	42*	49*
CC(C)C#Cc1cnc2c(c1)C(=O)N([C@@H](C)CO)C[C@H](C)[C@H](CN(C)C(=O)Nc1ccc(F)cc1)O2	12	102*	-34	46	40	30	?
O=S(=O)(c1ccccc1F)N1CC[C@@H]2[C@@H](CO)Nc3ccc(-c4ccccc4F)cc3[C@@H]21	-1	53	-12	.	.	.	.
CCc1csc(N2[C@H](CO)[C@H](c3ccc(-c4ccc(F)cc4)cc3)[C@@H]2C#N)n1	5	98*	-2	108*	43	21	91*
Cc1noc(C)c1NC(=O)Nc1ccc2c(c1)C(=O)N([C@H](C)CO)C[C@H](C)[C@H](CN(C)C(=O)Nc1ccc3c(c1)OCO3)O2	-4	-31	-9	.	.	.	.
CO[C@H]1CN(C)C(=O)c2ccc(NC(=O)c3nc4ccccc4s3)cc2OC[C@@H](C)N(Cc2cccnc2)C[C@H]1C	-7	?	-49	105*	88	11	59*
C[C@H]1CN([C@@H](C)CO)S(=O)(=O)c2ccc(C#CC3CC3)cc2O[C@H]1CN(C)C(=O)c1cccc(F)c1	4	.	-15	.	.	.	.
O=C(Nc1ccc(F)cc1)N1CCCCN2[C@@H](CO)[C@@H](c3ccc(C#CC4CC4)cc3)[C@@H]2C1	52	97*	-53	98*	107*	119*	106*
C[C@@H]1CN([C@H](C)CO)S(=O)(=O)c2ccc(C3=CCCC3)cc2O[C@H]1CN(C)Cc1ccccc1	10	93	-55	.	.	.	.
CC(C)NC(=O)N(C)C[C@@H]1Oc2c(NC(=O)c3ccc(-c4nccs4)cc3)cccc2C(=O)N([C@@H](C)CO)C[C@@H]1C	-1	-11	35	.	.	.	.
C[C@@H]1CN([C@@H](C)CO)S(=O)(=O)c2ccc(C3=CCCC3)cc2O[C@@H]1CN(C)S(C)(=O)=O	.	-36	17	.	.	.	.
COc1ccc(CN(C)C[C@@H]2OCCCC[C@H](C)Oc3ccc(NS(=O)(=O)c4ccc(Cl)cc4)cc3C(=O)N([C@@H](C)CO)C[C@H]2C)cc1	13	?	-44	100*	76	21	104*
COc1ccc(NC(=O)N(C)C[C@H]2OCCCC[C@H](C)Oc3ccc(NC(=O)Nc4ccc(C(F)(F)F)cc4)cc3C(=O)N([C@@H](C)CO)C[C@H]2C)cc1	6	78	-12	.	.	.	.
C[C@H]1CN([C@@H](C)CO)C(=O)c2cc(N(C)C)ccc2O[C@H]1CN(C)S(=O)(=O)c1ccccc1	-2	18	-63	.	.	.	.
O=C(C[C@H]1C[C@@H]2c3cc(NC(=O)NC4CCCC4)ccc3O[C@@H]2[C@@H](CO)O1)NCc1cc(F)ccc1F	0	27	-20	.	.	.	.
C[C@@H]1CN([C@@H](C)CO)C(=O)c2cc(NS(=O)(=O)c3ccc(Cl)cc3)ccc2O[C@@H](C)CCCCO[C@@H]1CN(C)Cc1ccc2c(c1)OCO2	.	86	-65	.	.	.	.
COc1ccc2c3c([nH]c2c1)[C@H](CO)N(Cc1ccc(Cl)cc1)CC31CN(S(C)(=O)=O)C1	-2	.	-7	.	.	.	.
SMILES	C diff HTS	T cruzi growth-1	Pf Dd2 growth	T cruzi growth-2	T cruzi growth-3	3T3 cytotox	NIH3T3 tox 2
COc1cccc(-c2ccc3c(c2)[C@@H]2[C@@H](CCN2S(=O)(=O)c2ccccc2C)[C@H](CO)N3)c1	4	28	-33	.	.	.	.
O=C([C@@H]1[C@@H](CO)[C@@H]2Cn3c(ccc(-c4ccccc4)c3=O)[C@H]1N2Cc1cccnc1)N1CCOCC1	-4	97*	.	-16	-6	12	-7
COCC(=O)N1[C@H](C#N)[C@@H](c2ccc(C#Cc3ccccc3F)cc2)[C@H]1CO	7	101*	-11	98*	34	-1	2
C[C@@H]1CN([C@H](C)CO)C(=O)c2cccc(NC(=O)Nc3ccccc3)c2O[C@H]1CN(C)C(=O)Nc1ccccc1	-4	-3	4	.	.	.	.
C[C@@H]1CN([C@H](C)CO)C(=O)c2cc(NC(=O)Nc3cccc4ccccc34)ccc2O[C@@H](C)CCCCO[C@@H]1CN(C)Cc1ccncc1	3	49	-62	.	.	.	.
CCC(=O)N1CCCCN2[C@@H](CO)[C@H](c3ccc(C#CCOC)cc3)[C@@H]2C1	-1	82	2	.	.	.	.
CO[C@H]1CN(C)C(=O)c2cc(NC(=O)NC(C)C)ccc2OC[C@H](C)N(Cc2cncnc2)C[C@@H]1C	-14	4	50	.	.	.	.
O=C(N[C@H]1C=C[C@@H](CC(=O)N2CCCCC2)O[C@@H]1CO)c1ccccn1	.	-41	7	.	.	.	.
CCCC#Cc1ccc([C@H]2[C@@H](CO)N3CCCCN(Cc4cncnc4)C[C@H]23)cc1	-5	-7	-18	.	.	.	.
CN1[C@@H]2c3ccc(-c4ccccc4)c(=O)n3C[C@@H]2[C@@H](CO)[C@@H]1C(=O)NCCc1ccccc1	2	27	.	.	.	.	.
Cc1ccc(-c2ccc3c(c2)O[C@H](CN(C)Cc2ccccn2)[C@@H](C)CN([C@@H](C)CO)S3(=O)=O)cc1	0	117*	-55	103*	68	83*	104*
